The text below walks through data of PubChem BioAssay.

Calls of active or inactive are those of the source. Unless noted, the rule behind the calls is not given here.

A short description of experiment [1]: compound effects on lung adenocarcinoma cell viability – A549, calcein-AM fluorescence, 48 h, basal, profiling panel (AID 1162). Note: test concentration not given here. The conditions noted are these: higher = more signal.
A short description of experiment [2]: compound effects on differentiated 3T3-L1 adipocyte viability – cell-based, 3T3-L1 adipocytes, calcein-AM fluorescence, 48 h, basal, profiling panel (AID 1163). Note: test concentration not given here. The conditions noted are these: 3T3-L1 adipocytes viability, higher = more signal.
A short description of experiment [3]: compound effects on hepatocellular carcinoma cell viability – HepG2, calcein-AM fluorescence, 48 h, basal, profiling panel (AID 1164). Note: test concentration not given here. The conditions noted are these: higher = more signal.
A short description of experiment [4]: compound effects on multiple myeloma cell viability – MM1S, calcein-AM fluorescence, 48 h, basal, profiling panel (AID 1165). Note: test concentration not given here. The conditions noted are these: higher = more signal.
Experiment [5] can be described thus: calcein-AM signal in unstimulated myeloma cells – cell-based, calcein-AM fluorescence, 48 h, PK04 Diversity Set, profiling panel (AID 1166).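 Note: cells grown under basal conditions without added stimulus; test concentration not given here.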 The conditions noted are these: RPMI8226 myeloma viability, higher = more signal.
Experiment [6] is described as follows: JC-1 mitochondrial signal, unstimulated HepG2 cells – cell-based, JC-1 fluorescence, 24 h, 100 nL compound, profiling panel (AID 1167). Note: test concentration not given here. The conditions noted are these: HepG2 mitochondrial potential, higher = more signal.
A short description of experiment [7]: JC-1 mitochondrial signal, unstimulated adipocytes – cell-based, JC-1 fluorescence, 3T3-L1 adipocytes, 24 h, 100 nL compound, profiling panel (AID 1168). Note: test concentration not given here. The conditions noted are these: JC-1 mitochondrial fluorescence, higher = more signal, called active from +8 up or from −8 down.
Experiment [8] is described as follows: JC-1 mitochondrial signal, unstimulated myeloma cells – cell-based, JC-1 fluorescence, RPMI8226, 24 h, 100 nL compound, profiling panel (AID 1169). Note: test concentration not given here. The conditions noted are these: JC-1 mitochondrial potential fluorescence, higher = more signal.
A short description of experiment [9]: JC-1 mitochondrial signal, unstimulated MM1S myeloma – cell-based, JC-1 fluorescence, 24 h, 100 nL compound, profiling panel (AID 1170). Note: test concentration not given here. The conditions noted are these: MM1S mitochondrial potential, higher = more signal.
Experiment [10] can be described thus: resazurin metabolic signal in A549 cells – cell-based, resazurin fluorescence, 24 h, PK04 Diversity Set, profiling panel (AID 1171). Note: test concentration not given here. The conditions noted are these: A549 viability, higher = more signal, called active from +8 up or from −8 down. (Alamar Blue is a resazurin reagent that responds to reducing activity.)
Experiment [11] is described as follows: resazurin metabolic signal in HepG2 cells – cell-based, resazurin fluorescence, 24 h, PK04 Diversity Set, profiling panel (AID 1172). Note: test concentration not given here. The conditions noted are these: HepG2 viability, higher = more signal.
Experiment [12] is described as follows: budding yeast growth changes without added modifier – OD600, strain BY4716, 24 h, basal condition, primary screen (AID 1173). The conditions noted are these: S. cerevisiae BY4716 growth, OD600, 24 h; higher = more signal, called active from +8 up or from −8 down.
Experiment [13] is described as follows: viability profiling in MM1S myeloma cells – cell-based, resazurin fluorescence, basal, 24 h, PK04 Diversity Set, profiling panel (AID 1174). Note: test concentration not given here. The conditions noted are these: higher = more signal, called active from +8 up or from −8 down.
Experiment [14] addresses Dihydroorotate dehydrogenase (quinone), mitochondrial (Plasmodium falciparum (isolate 3D7)) (UniProt Q08210). The experiment in a line: inhibition of P. falciparum DHODH – biochemical, C-terminal His tag, absorbance 600 nm, primary screen (AID 1175).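 Note: recombinant parasite enzyme with a five histidine tag at its C terminus; test concentration not given here.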 The conditions noted are these: PfDHODH enzyme, DCIP absorbance 600 nm; higher = more signal, called active from +8 up or from −8 down.

Experiment [15] in a line: inhibition of PAO1 biofilm formation – strain PAO1, LB-PBS medium, absorbance 600 nm, primary screen (AID 1176). Note: test concentration not given here. The conditions noted are these: P. aeruginosa PAO1 growth/biofilm, A600, 12 h; higher = more signal.
Experiment [16] is described as follows: growth modulation of vineyard yeast isolate – strain RM11-1a, OD600, basal, 24 h, primary screen (AID 1177).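 Note: cultures grown under basal conditions with no added stressor; test concentration not given here.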 The conditions noted are these: S. cerevisiae RM11-1a growth, OD600, 24 h; higher = more signal, called active from +8 up or from −8 down.
Experiment [17] in a line: growth of efflux-deficient E. coli DRC39 – strain DRC39, OD650, 24 h, E. coli filamentation inducers, primary screen (AID 1178).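 Note: growth measured as culture turbidity by optical density at 650 nm; test concentration not given here.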 The conditions noted are these: E. coli DRC39 acrAB, higher = more signal, called active from +8 up or from −8 down.
Experiment [18] in a line: growth of efflux-deficient E. coli DRC39 – strain DRC39, OD650, 48 h, E. coli filamentation inducers, primary screen (AID 1179).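 Note: screen aims at cell division blockers that make cells filament.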 The conditions noted are these: E. coli DRC39 delta-acrAB growth, higher = more signal, called active from +8 up or from −8 down.
Experiment [19] is described as follows: viability profiling in RPMI8226 myeloma cells – cell-based, resazurin fluorescence, basal, 24 h, PK04 Diversity Set, profiling panel (AID 1180).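 Note: RPMI8826 multiple myeloma cell line at 5000 cells per well; test concentration not given here.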 The conditions noted are these: higher = more signal.
Experiment [20] addresses E3 ubiquitin-protein ligase XIAP (Homo sapiens) (UniProt P98170). As to the kind of experiment: small molecules binding XIAP protein – biophysical, small-molecule microarray, fluorescence 635 nm, primary screen (AID 1181).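 Note: score merges 667 nm emission and signal to noise over triplicate slides.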 The conditions noted are these: higher = more signal.

Sequence of Dihydroorotate dehydrogenase (quinone), mitochondrial (Plasmodium falciparum (isolate 3D7)) (Q08210 whole entry, looked up): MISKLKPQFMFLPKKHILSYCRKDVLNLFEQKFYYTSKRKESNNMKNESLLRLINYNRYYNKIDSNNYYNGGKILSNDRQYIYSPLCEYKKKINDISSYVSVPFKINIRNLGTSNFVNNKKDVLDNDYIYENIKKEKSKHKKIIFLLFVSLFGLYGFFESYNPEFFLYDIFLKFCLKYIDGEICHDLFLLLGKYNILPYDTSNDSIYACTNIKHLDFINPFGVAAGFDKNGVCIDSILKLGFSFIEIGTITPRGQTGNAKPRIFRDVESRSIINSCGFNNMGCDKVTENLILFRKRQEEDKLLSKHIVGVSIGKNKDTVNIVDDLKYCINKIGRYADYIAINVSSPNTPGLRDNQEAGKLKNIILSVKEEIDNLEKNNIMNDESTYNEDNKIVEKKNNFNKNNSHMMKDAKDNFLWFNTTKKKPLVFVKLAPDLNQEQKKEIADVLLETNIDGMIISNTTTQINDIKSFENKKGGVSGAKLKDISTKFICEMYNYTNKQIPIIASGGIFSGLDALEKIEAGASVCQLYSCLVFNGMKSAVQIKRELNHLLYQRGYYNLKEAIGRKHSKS
Sequence of E3 ubiquitin-protein ligase XIAP (Homo sapiens) (P98170 whole entry, looked up): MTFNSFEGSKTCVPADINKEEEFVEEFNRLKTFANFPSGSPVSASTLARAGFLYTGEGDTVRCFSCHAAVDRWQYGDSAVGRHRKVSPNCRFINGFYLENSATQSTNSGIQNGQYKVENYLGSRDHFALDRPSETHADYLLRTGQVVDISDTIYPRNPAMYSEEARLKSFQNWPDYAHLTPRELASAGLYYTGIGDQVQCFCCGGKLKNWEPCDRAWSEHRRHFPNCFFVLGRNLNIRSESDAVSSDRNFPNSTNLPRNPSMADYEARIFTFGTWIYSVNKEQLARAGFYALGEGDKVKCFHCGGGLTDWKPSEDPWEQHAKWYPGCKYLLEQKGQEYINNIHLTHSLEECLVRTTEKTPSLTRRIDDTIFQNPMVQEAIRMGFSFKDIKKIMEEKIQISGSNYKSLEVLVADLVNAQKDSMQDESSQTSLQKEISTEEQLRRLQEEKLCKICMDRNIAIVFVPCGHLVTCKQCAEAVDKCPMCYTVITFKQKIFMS

Turning to `CCOC(=O)[C@H](Cc1ccccc1)NC(=O)CCC1CC(OC(=O)NCc2cccc3ccccc23)CC2(CCCC(COC(=O)NCCc3ccccc3OC)O2)O1` (stereo not given in full), the z-score is -0.111 in experiment [1]; -0.211 in experiment [2]; -0.521 in experiment [3]; -0.123 in experiment [4]; -1.39 in [5]; 0.527 in [6]. Besides, the z-score in experiment [7] was -0.177 (inactive); in experiment [8], -0.0487; in experiment [9], -0.193; in experiment [10] it was 0.737 (inactive); in experiment [11], 0.942; in experiment [12], -1.14 (inactive). In addition, the z-score in [13] was 0.179 (inactive); in experiment [15], 0.86 (inactive); in experiment [16] it was 0.166 (inactive); in experiment [17], 0.122 (inactive); in [18], 0.0971 (inactive); in experiment [19], 0.0498. Also, the figures for the composite z-score in experiment [14] and in [20] were -0.561 (inactive) and -0.194, respectively.
Turning to `CC(C)=CCCC(C)=CCON=C1[C@H]2CCn3c(=O)n(-c4ccccc4)c(=O)n3[C@H]2[C@H](O)[C@@H]2O[C@H]12`, the z-score in [1] is -0.603; in experiment [2] it was -0.141; in experiment [3], -0.838; in [4] it was -2.89; in experiment [5], -1.47; in experiment [6] it was -1.07. In addition, the z-score in experiment [7] was -0.462 (inactive); in experiment [8], -0.247; in [9], -1.81; in experiment [10], -1.33 (inactive); in experiment [11], -0.792; in experiment [12], -3.89 (inactive). Besides, the z-score in experiment [13] is -2.7 (inactive); in experiment [15] it was 0.717 (inactive); in [16], -0.0881 (inactive); in experiment [17] it was -0.611 (inactive); in experiment [18] it was 0.092 (inactive); in [19], -2.03. The figures for the composite z-score in experiment [14] and in experiment [20] were -0.197 (inactive) and 0.293, respectively.
As to `COC(=O)[C@H](C)NC(=O)CCC1CC(OC(=O)NCCc2ccc(F)cc2)CC2(CCCC(COC(=O)NCCc3ccccc3OC)O2)O1` (stereo not given in full), the z-score is -0.0621 in experiment [1]; -0.825 in [2]; 0.308 in experiment [3]; 0.636 in experiment [4]; -0.285 in [5]; 0.15 in experiment [6]. Also, the z-score in experiment [7] is 0.766 (inactive); in experiment [8], 0.0549; in experiment [9], -0.876; in experiment [10], 0.0778 (inactive); in experiment [11], 0.185; in experiment [12] it was 0.292 (inactive). In addition, the z-score is 0.173 (inactive) in [13]; 0.119 (inactive) in experiment [15]; 0.878 (inactive) in [16]; 0.636 (inactive) in experiment [17]; -0.487 (inactive) in experiment [18]; 0.833 in [19]. Moreover, the figures for the composite z-score in experiment [14] and in [20] were 0.098 (inactive) and -0.0615, respectively.
Regarding `CCc1cc2c(nc1CC)CCN(CCC(C)=NO[C@@H]1O[C@H](COC(C)=O)[C@@H](OC(C)=O)[C@H](OC(C)=O)[C@H]1OC(C)=O)C2`, the z-score in experiment [1] was -0.984; in [2], 0.776; in experiment [3], -0.536; in experiment [4] it was -2.58; in [5] it was -1.14; in [6], 1.7. Moreover, the z-score in experiment [7] was -0.325 (inactive); in experiment [8], -0.0793; in experiment [9], 0.0201; in experiment [10] it was -0.223 (inactive); in [11] it was -0.11; in experiment [12], -0.334 (inactive). Also, the z-score is 0.164 (inactive) in experiment [13]; -0.585 (inactive) in [15]; -0.567 (inactive) in [16]; -1.25 (inactive) in [17]; -1.82 (inactive) in experiment [18]; -0.387 in experiment [19]. Further, the composite z-score was -2.7 (inactive) in experiment [14] and 0.0825 in [20].
As to `CSCC[C@@H]1NC(=O)CC=C[C@@H](C)COC(=O)[C@H](C)COC1=O`, the z-score is 0.137 in experiment [1]; 0.641 in [2]; 0.929 in experiment [3]; 0.434 in experiment [4]; 0.798 in experiment [5]; 1.16 in experiment [6]. In addition, the z-score was 0.766 (inactive) in [7]; 0.0761 in [8]; 0.975 in [9]; -0.365 (inactive) in [10]; 0.376 in [11]; -1.59 (inactive) in experiment [12]. Moreover, the z-score is 0.745 (inactive) in [13]; 0.483 (inactive) in [15]; -2.43 (inactive) in experiment [16]; 1.17 (inactive) in experiment [17]; -0.216 (inactive) in [18]; -0.135 in [19]. Also, the composite z-score in experiment [14] was -0.766 (inactive); in experiment [20] it was 0.418.
Take `COc1ccc(COC(=O)NN=C2C[C@@H](O)[C@@H](O)[C@@H]3[C@@H]4C(=O)N(c5cccc(Oc6ccccc6)c5)C(=O)[C@@H]4CC[C@H]23)cc1`: the z-score in experiment [1] was -0.777; in [2], 0.487; in [3] it was -0.634; in [4], 0.0646; in experiment [5] it was -1.2; in experiment [6], 0.89. In addition, the z-score is -1.78 (inactive) in experiment [7]; 0.197 in experiment [8]; -1.73 in experiment [9]; 1.29 (inactive) in experiment [10]; 0.609 in experiment [11]; -1.08 (inactive) in experiment [12]. Also, the z-score in experiment [13] was -0.341 (inactive); in [15] it was -0.872 (inactive); in experiment [16] it was -1.02 (inactive); in [17], 0.829 (inactive); in [18] it was 0.751 (inactive); in experiment [19], 0.487. For the same compound, the composite z-score in [14] was -2.56 (inactive); in experiment [20], 0.274.
In the case of `CC(=O)OC[C@H]1O[C@H](C#CCC2CCCCC2)C=C[C@@H]1OC(C)=O`, the z-score was 0.422 in experiment [1]; -0.654 in [2]; 0.503 in experiment [3]; -3.48 in experiment [4]; -3.35 in [5]; -1.1 in [6]. The z-score in [7] is -0.185 (inactive); in experiment [8], -0.605; in [9], -1.99; in [10], -0.389 (inactive); in experiment [11] it was 0.0616; in experiment [12], -3.69 (inactive). In addition, the z-score in experiment [13] was -2.52 (inactive); in [15], 0.781 (inactive); in [16], 0.143 (inactive); in experiment [17] it was 1.07 (inactive); in experiment [18] it was 0.591 (inactive); in experiment [19], -1.24. Further, the figures for the composite z-score in [14] and in experiment [20] were -0.529 (inactive) and -0.0314, respectively.
As for `COc1cccc([C@H]2Oc3ccc(OC)cc3C(=NO[C@@H](C)c3cc(-c4c(C)cc(C)cc4C)no3)[C@@H]2O)c1`, the z-score in experiment [1] is -0.744; in experiment [2] it was -0.583; in [3] it was -1.08; in experiment [4] it was -1.38; in experiment [5] it was -0.845; in experiment [6], -2.54. Moreover, the z-score was -2.31 (inactive) in experiment [7]; 0.118 in experiment [8]; 0.463 in [9]; 0.321 (inactive) in [10]; -0.406 in [11]; 1.18 (inactive) in experiment [12]. For the same compound, the z-score in experiment [13] is 0.0117 (inactive); in experiment [15] it was 0.523 (inactive); in experiment [16], 1.96 (inactive); in [17], 0.243 (inactive); in [18], -1.43 (inactive); in [19], -0.116. Further, the composite z-score in experiment [14] was -2.77 (inactive); in experiment [20], -0.336.
